Assay results as given in PubChem BioAssay AID743279 (National Center for Advancing Translational Sciences (NCATS), 2014).
Hit rate of the full screen: of about 360,000 compounds, about 17,000 (4.7%) were called active. Roughly 5% stayed inconclusive and do not appear here. What follows is part of a selection rich in actives, with near analogues and random picks from the rest. Unmarked numbers belong to inactive results. Rule as the data show it: active = activity change below about -50%; inconclusive = mostly about -30% to -49%; inactive = weaker than that.

assay: qHTS for Inhibitors of Inflammasome Signaling: IL-1-beta AlphaLISA Primary Screen; settings: THP-1 LPS/ATP IL-1B secretion, 16 h; at 57.5 µM, active compounds read low
In short: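 Secreted IL-1B measured by AlphaLISA bead assay after 16 h compound exposure of THP-1 cells; compounds (final up to 57.5 uM) added 1 h before LPS (250 ng/mL) and ATP (1.25 mM) stimulation; lower signal means less secretion.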
% is scaled to controls: 0 for no effect and ±100 for the full control effect.

SMILES	activity change
O=C1N[C@@H](Cc2ccccc2)C(=O)N2[C@@H]3N(S(=O)(=O)c4ccc(F)cc4)c4ccccc4[C@]3(Br)C[C@@H]12	-2.75%
CCOC(=O)c1nnn(-c2nonc2-n2cccc2)c1CN1CCOCC1	9.61%
CSC1=NCCN1C(=O)c1ccc(S(=O)(=O)N2CCOCC2)cc1	2.64%
CCOc1ccc(/C=C(/C#N)c2nnc(N3CCOCC3)n2-c2ccccc2)cc1OC	-13.1%
CCn1nc(C)c(NC(=O)/C=C/c2ccc(OC)c(COc3ccc(Br)cc3)c2)c1C	-50.3% (active)
CCn1c(=S)[nH]c2cc(S(=O)(=O)N3CCOCC3)ccc21	46.6%
CC(C)OCC(O)CN1CCN(C(c2ccccc2)c2ccccc2)CC1 (configuration not stated)	-6.29%
Cc1ccc(Cc2c(-c3ccco3)nc3ccc(Cl)cn23)cc1	-76.3% (active)
O=C(CCc1ccc(O)cc1)NN=Cc1cc(Br)ccc1O	137%
CCOC(=O)c1ccc(COC(=O)c2cc(=O)[nH]c3ccccc23)o1	-68.1% (active)
Cc1noc(C)c1-c1ccc(C(=O)NCc2ccncc2)c2occc12	60.8%
O=C(NCC1CCN(Cc2ccccc2Cl)CC1)Nc1cccc(Cl)c1	-75% (active)
Cc1ccc(Nc2nc(Cl)c(C=O)s2)cc1	-13.1%
COc1ccc(CCNC(=O)c2cnc(Cl)c(Cl)c2)cc1	-107% (active)
CCN(CCCNC(=O)c1ccc2c(c1)NC(=O)CN2C)c1cccc(C)c1	-98.2% (active)
CCC(C)N(C(=O)CSc1nnnn1-c1ccccc1OC)C1CCS(=O)(=O)C1 (configuration not stated)	-14.9%
CCNC(=S)Nc1ccc(OC(F)(F)F)cc1	-1.65%
O=C(COC(=O)c1ccccc1NC(=O)c1ccco1)Nc1ccc2c(c1)OC(F)(F)O2	22.1%
CC1C=CCC2C(=O)N(c3cccc(C(=O)N4CCCCCC4)c3)C(=O)C12 (configuration not stated)	23.7%
Cc1ccc(C2=NN(C(=O)CSc3nc(N)cc(N)n3)C(c3ccco3)C2)cc1 (configuration not stated)	-23.3%
c1ccc(-c2cc(N3CCCCC3)c3ccccc3n2)cc1	-26.2%
COc1cccc(-n2nc(C(=O)N3CCN(Cc4ccccc4)CC3)c3ccccc3c2=O)c1	-16.4%
COCc1cccc(-c2csc(C(O)c3ccc(F)cc3)n2)c1 (configuration not stated)	-9.62%
O=S(=O)(c1ccc(F)cc1)N1CCN=C1SCc1cccc(F)c1	12.9%
CCN(CC)C(=O)[C@H]1CC(CC(=O)NCc2ccco2)C(=O)N2CCc3c([nH]c4ccccc34)[C@]12C (some centres not stated)	7.15%
Cc1onc(-c2ccccc2Cl)c1C(=O)OCC(=O)c1ccccc1	-25.9%
CCOc1cc(-c2nc3cc(C)ccn3c2NCC2CCCO2)ccc1O (configuration not stated)	2.58%
